CHX counter = Cycloheximide Counterscreen for Small Molecule Inhibitors of Shiga Toxin | cell reporter, cycloheximide protein synthesis inhibition counterscreen | max response, % | 300,000 compounds, 12% hits | AID 2314, 2010; in the data active = max response mostly above about 13%, no sharp cut-off; inactive = mostly below about 14%; note: read at 38.3 µM for the half of the compounds with a filed dose
HCMV inh = qHTS Assay for inhibitors of the human cytomegalovirus (HCMV); 410,000 compounds, 4.5% hits; HFF cells, HCMV-luciferase reporter, 72 h; hits give low values; activity change, negative = inhibition, % at 57.5 µM; in the data active = activity change below about -60%; inconclusive = no clear call, values can overlap the other calls; inactive = above about -39%
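Steps: HFFs plated, 16 h 37C; compounds added; HCMV-luciferase added to MOI 1 PFU/cell; 72 h 37C; OneGlo reagent, 5 min room temperature; luminescence read, normalized to controls.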
HCV inh = qHTS Assay for Inhibitors of Hepatitis C Virus (HCV); Huh7.5.1 HCVcc-Cre infection, luciferase reporter, 44 h; Potency, µM (doses to about 41.8 µM), most hits filed as inhibitors; 340,000 compounds, 3.4% hits
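Luciferase read-out (15 sec integration) after a 15 min room-temperature substrate step quantifies HCVcc-Cre infection. Cells, 1,000 per well, had compound added 4 h post-plating, then virus at ~0.5 moi, and were cultured 44 h.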
Shiga inhibitor = A qHTS for Small Molecule Inhibitors of Shiga Toxin; inhibition, % at 38.7 µM; 290,000 compounds, 9.2% hits; Vero cells, Shiga toxin protein synthesis inhibition reporter; in the data active = inhibition mostly above about 28%, no sharp cut-off; inactive = mostly below about 43%
Pf growth 96h = Primary qHTS for delayed death inhibitors of the malarial parasite plastid, 96 hour incubation; AID 504834, 2011; 320,000 compounds, 6.9% hits; Potency, µM (highest dose often 28.7 µM), usual class: inhibitors; P. falciparum luciferase reporter growth, 96 h
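P. falciparum expressing integrated firefly luciferase grown in erythrocytes (2% hematocrit, 0.05% parasitemia final) with compounds for 96 hours at 37 C, 5% CO2. Growth inhibition read as loss of luminescence after adding luciferase detection reagent.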
Pf growth 48h = Primary qHTS for delayed death inhibitors of the malarial parasite plastid, 48 hour incubation; P. falciparum luciferase growth in erythrocytes, 48 h; Potency, µM (series often up to 28.7 µM), most hits filed as inhibitors; 310,000 compounds, 5.9% hits
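Read-out is firefly luciferase luminescence from an integrated reporter in P. falciparum, so falling signal marks reduced parasite growth. Infected erythrocytes were at 2% hematocrit and 0.1% parasitemia (final) in Albumax-supplemented RPMI 1640.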
Large screens that a line does not name were inactive. Shown are actives, neighbours in structure and some others; about 21% of the full set was active somewhere. Unless noted, calls come from the whole dose curve; as a rule, active = well fitted inhibition curve with a large enough effect; inconclusive = small, poorly fitted or top-dose-only effect, or another doubt; inactive = no such curve, though single readings can be large or run the other way.

CSC1=NSC2=NC(=O)/C(=C/c3coc4ccc(O)cc4c3=O)C(=N)N12	none
Cc1sc(NC(=O)c2ccc(F)cc2)c(CN2CCCCCC2)c1C	CHX counter 43, HCV inh inconclusive, Shiga inhibitor 175
Cc1cc([N+](=O)[O-])ccc1P(=O)(O)c1ccc([N+](=O)[O-])cc1C	none (no result: CHX counter, Shiga inhibitor, Pf growth 96h, Pf growth 48h)
Cc1ccc(S(=O)(=O)N2CCN(c3ncnc4sccc34)CC2)cc1	HCMV inh -85, HCV inh 6.3µM, Pf growth 96h inconclusive, Pf growth 48h inconclusive
COC(=O)C1=C(c2ccc(OC(F)(F)F)cc2)C[C@@H]2CC[C@H]1N2C(=O)NCCNC(C)=O	Pf growth 48h inconclusive (no result: CHX counter, Shiga inhibitor)
Cc1cc(Cl)ccc1OCC(=O)Nn1c(C)ccc1C	Pf growth 48h inconclusive
COc1ccc2nc(SCC(=O)NCc3ccc4c(c3)OCO4)[nH]c2c1	HCMV inh inconclusive
CCCNCC1C(Oc2ccc(Cl)cc2Cl)C(=O)N1c1cccc(C)c1C (stereo unspecified)	HCMV inh -90, HCV inh 32µM, Pf growth 48h inconclusive
Cc1ccsc1/C=N/NC(=O)c1ccc2nc[nH]c2c1	CHX counter 20.6, Shiga inhibitor 31.7
COc1ccc(NC(=O)Nc2nccs2)cc1	CHX counter 32.2, Shiga inhibitor 85.3 (no result: Pf growth 96h)
CC1=C(C(=O)N(C(C)C)C(C)C)CC(CC(=O)NCCc2ccccn2)C(=O)N1CCCN1CCCC1=O (stereo unspecified)	none (no result: CHX counter, HCV inh, Shiga inhibitor, Pf growth 96h, Pf growth 48h)
CCCOc1ccccc1C1NC(=O)NC(C)=C1C(=O)OCCOC (stereo unspecified)	none (no result: Pf growth 96h)
COc1ccc(N2C(=O)NC(NS(=O)(=O)c3ccc(NC(C)=O)cc3)(C(F)(F)F)C2=O)cc1 (stereo unspecified)	Pf growth 96h 9.3µM
Cc1cc(NC(=O)CN2C(=O)C(C)(C)c3ccccc32)ccc1Br	none (no result: CHX counter, HCV inh, Shiga inhibitor, Pf growth 96h, Pf growth 48h)
O=C(Nc1ccc(N2CCCCC2)cc1)C1CCCN1S(=O)(=O)c1ccc(F)cc1 (stereo unspecified)	none (no result: CHX counter, Shiga inhibitor)
CCN=C1SC(C(=O)Nc2cccc(C(=O)O)c2)CC(=O)N1CC (stereo unspecified)	Pf growth 96h 13µM
Cc1ccc(-n2nc3c(=O)n(CCCC(=O)NCc4ccco4)nc(C)c3c2C)cc1	HCV inh inconclusive, Pf growth 96h inconclusive, Pf growth 48h 12µM
CC(=O)Nc1ccc(NC(=O)C(C)N(C)CC(=O)Nc2ccccc2Br)cc1 (stereo unspecified)	HCMV inh inconclusive
CCN1C(=NCC(C)C)N[C@@H](c2cccc(F)c2)C(C(=O)OC)=C1C	Pf growth 48h inconclusive
COCCn1c(CN2CCN(c3ccc(F)cc3)CC2)nc2c1c(=O)n(C)c(=O)n2C	none (no result: HCMV inh, HCV inh)
CN(C)N=Nc1nc2c(c(=O)n(C)c(=O)n2C)n1CC1CO1 (stereo unspecified)	HCMV inh -77.5, HCV inh 3.98µM
Cc1ccccc1C([O-])=Nc1ccc[n+](-c2nc3ccccc3nc2NS(=O)(=O)c2ccccc2)c1	Pf growth 96h 12µM, Pf growth 48h inconclusive (no result: HCMV inh)
CCOc1ccc(/C=N/NC(=O)c2ccc(Cn3cc(Br)cn3)o2)cc1	CHX counter 28, Shiga inhibitor active
COc1cc2ccccc2cc1C(=O)N1CCN(c2nc3c(C)cc(C)cc3s2)CC1	none (no result: CHX counter, HCV inh, Shiga inhibitor, Pf growth 96h, Pf growth 48h)
N/C(=N\OC(=O)CSc1ccccc1)c1ccccn1	CHX counter 79, Shiga inhibitor 99, Pf growth 96h inconclusive
Cc1nc2c(C(=O)NCc3ccccc3Cl)cnn2c(C)c1Cc1c(F)cccc1Cl	none (no result: CHX counter, HCV inh, Shiga inhibitor, Pf growth 96h, Pf growth 48h)
Cc1ccc(NC(=O)Cn2ccc(=O)[nH]c2=O)cc1	CHX counter 30.0
CCc1cccc(NC(=O)COC(=O)c2cc([N+](=O)[O-])ccc2N2CCOCC2)c1	HCV inh 10µM, Pf growth 48h inconclusive (no result: CHX counter, Shiga inhibitor)
O=C(Nc1cccnc1)c1ccc([N+](=O)[O-])o1	CHX counter 38, HCV inh inconclusive, Shiga inhibitor 71, Pf growth 48h inconclusive
CC(=O)N1CCC2(CC1)C/C(=N\NC(=S)Nc1ccc(C)cc1)c1cc(O)ccc1O2	HCMV inh inconclusive, HCV inh inconclusive, Pf growth 48h inconclusive
CC(C)(C)NC(=O)CN(Cc1ccc2c(c1)OCO2)C(=O)CCC(=O)Nc1nccs1	CHX counter 14.7, Pf growth 96h inconclusive
Cc1ccc(NC(=O)Cn2nnc(C(=O)Nc3ccc(C)c(C)c3)c2N)cc1	CHX counter 14.7, HCV inh inconclusive, Pf growth 96h 9.28µM

From PubChem
